Hits are enriched below; roughly 4.8% of the tested compounds scored in any of these assays.
DAX1 inh-1 – DAX1 (NR0B1) inhibitors, primary screen, cell-based, HEK293, Gal4-DAX1, luciferase luminescence | Nuclear receptor subfamily 0 group B member 1 (Homo sapiens), P51843 | inhibition, % at 6.75 µM | actives 0.99% (n = 340,000) | HEK293 Gal4-DAX1 luciferase reporter;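 active means inhibition above the mean over all tested compounds plus 3 SD, cut at about 4.2% in these data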;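 further: inhibition shows as a rise in luminescence from relieved DAX1 repression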
DAX1 inh-2 – DAX1 (NR0B1) inhibitors on StAR promoter, primary screen, cell-based, luminescence, SF-1 (NR5A1), full-length DAX-1; HEK293T StAR-luciferase reporter, SF-1/DAX-1 repression relief; inhibition, % at 6.8 µM; actives 1.1% (n = 370,000); AID 652010, 2013;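 active means inhibition above the mean over all tested compounds plus 3 SD, cut at about 3.6% in these data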;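 further: higher inhibition means more luminescence from relief of DAX-1 repression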
ssDAF-12 act – S. stercoralis DAF-12 nuclear receptor activators, primary screen, cell-based, luminescence, HEK293, GRIP1 co-expression, lit1-tk-luc; Nuclear hormone receptor DAF-12 (Strongyloides stercoralis); HEK293 ssDAF-12/GRIP1 lit1-tk-luc reporter; % of 3 µM dafachronic acid response; activation, % at 6.8 µM; actives 1% (n = 370,000); AID 652126, 2013;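 active means activation above the mean over all tested compounds plus 3 SD, cut at about 0.9% in these data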
hcDAF-12 act – H. contortus DAF-12 nuclear receptor activators, primary screen, cell-based, luminescence, HEK293, lit1-tk-luc reporter; AID 652067, 2013; activation, % at 6.8 µM; actives 1.4% (n = 370,000); HEK293 hcDAF-12 lit1-tk-luc reporter; 0% DMSO, 100% Δ7-dafachronic acid;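 active means activation above the mean of all tested compounds plus 3 SD, cut at about 5.5% in these data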
SMARCA2 activ – SMARCA2 (BRM) function activators, primary screen, cell-based, luminescence, high throughput; MG213 cells, MMTV-luciferase reporter, dexamethasone, overnight; activation, % at 9.1 µM; actives 1% (n = 370,000); AID 652017, 2013; in the data active means activation above about 7.8%
hgDAF12 agonist – H. glycines DAF-12 receptor agonists, primary screen, cell-based, luminescence, HEK293, GAL4 fusion, UAS-luciferase. Nuclear hormone receptor DAF-12 (Heterodera glycines), GAL4 fusion. activation, % at 6.8 µM. HEK293 GAL4-hgDAF12 UAS-luciferase reporter, agonist luminescence; normalized to butyrate control. actives 1.8% (n = 370,000);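 active means activation above a cutoff set at the mean of all screened compounds plus 3 SD, cut at about 10% in these data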
DAX1 inh confirm – DAX1 (NR0B1) inhibitors relieving SF-1 repression, confirmation, cell-based, luminescence, HEK293T, full-length DAX-1, SF-1 activated StAR promoter; HEK293T StAR-promoter luciferase reporter, SF-1/DAX-1 repression; actives 87% (n = 2,400); inhibition, % at 6.8 µM; shares compounds with DAX1 inh-2;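 active means inhibition above the average of every tested compound plus 3 SD, cut at about 3.8% in these data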
Target sequence (P51843 whole entry, looked up): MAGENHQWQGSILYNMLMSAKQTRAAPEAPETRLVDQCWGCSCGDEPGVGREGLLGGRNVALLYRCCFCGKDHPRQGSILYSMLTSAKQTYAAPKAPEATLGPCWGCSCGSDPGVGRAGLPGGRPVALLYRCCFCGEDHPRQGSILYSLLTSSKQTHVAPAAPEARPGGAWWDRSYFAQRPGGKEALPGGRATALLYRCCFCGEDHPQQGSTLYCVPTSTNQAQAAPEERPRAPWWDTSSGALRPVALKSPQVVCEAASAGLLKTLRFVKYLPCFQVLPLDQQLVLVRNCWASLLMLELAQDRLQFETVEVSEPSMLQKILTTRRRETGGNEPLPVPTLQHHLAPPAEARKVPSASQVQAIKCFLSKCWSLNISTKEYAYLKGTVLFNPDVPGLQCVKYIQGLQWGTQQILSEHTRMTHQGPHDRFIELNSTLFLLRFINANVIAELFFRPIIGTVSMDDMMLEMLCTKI
SF1 AF2mut Luc – StAR reporter signal changes without DAX1, counter-screen for DAX1 inhibitor project, cell-based, luminescence, AF-2 mutant SF-1, transactivation | shares compounds with DAX1 inh-2 | HEK293 StAR-luciferase, SF-1 AF2 mutant | inhibition, % at 6.8 µM | actives 78% (n = 2,400) | AID 652136, 2013;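 active means inhibition above the mean of all tested compounds plus 3 SD, cut at about 3% in these data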
SMARCA2 act conf – SMARCA2 (BRM) function activators, confirmation, cell-based, luminescence, triplicate; shares compounds with SMARCA2 activ; MG213 cells, MMTV-luciferase with dexamethasone, overnight; MG213 cells expressing E1A, Rb sequestered; DMSO wells 0%, reference activator 100%; activation, % at 9.1 µM; actives 30% (n = 3,500);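 active means activation above its plate's cutoff, the mean activation of tested wells plus 3 SD, cut at about 7.9% in these data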
GAL4-VP16 Luc – GAL4-VP16 luciferase reporter activation, counter-screen for SMARCA2 (BRM) activator project, cell-based, pG5luc, luminescence, high throughput; shares compounds with SMARCA2 activ; HEK293 GAL4-VP16 pG5luc reporter; scaled: DMSO wells 0%, SAHA wells 100%; activation, % at 9.1 µM; actives 41% (n = 3,500);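 active means activation above the solvent-only control well mean plus 3 SD, averaged across control plates, cut at about 5.2% in these data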
LXR ag – LXR agonists, Gal4 luciferase reporter, confirmation, counter-screen for hcDAF-12 agonist project, cell-based, luminescence, HEK293, H. contortus campaign. shares compounds with hcDAF-12 act. HEK293 Gal4-LXR tk-luc reporter, 24 h; normalized: DMSO 0%, positive control 100%. activation, % at 6.8 µM. 3,400 tested, under 10 active. AID 743027, 2013;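 active means mean percent activation of the reporter above a cutoff set as the average over tested compounds plus their standard deviation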
hcDAF12 ag – H. contortus DAF-12 receptor agonists, confirmation, cell-based, luminescence, HEK293, lit1-tk-luc, triplicate. shares compounds with hcDAF-12 act. HEK293 hcDAF-12 lit1-tk-luc reporter; % of Δ7-dafachronic acid response. actives 61% (n = 3,400). activation, % at 6.8 µM;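 active means mean activation across triplicate tests above the threshold derived from the earlier primary screen, cut at about 5.5% in these data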
hgDAF12 conf – H. glycines DAF-12 receptor agonists, confirmation, cell-based, luminescence, HEK293, GAL4-LBD fusion | shares compounds with hgDAF12 agonist | HEK293 GAL4-hgDAF12 luciferase reporter, agonist mode; percent of butyrate response | activation, % at 6.8 µM | actives 80% (n = 3,300);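 active means mean activation over triplicate wells above the hit cutoff derived from the earlier primary screen, cut at about 11% in these data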
LXR ag 2 – LXR agonists, Gal4 luciferase reporter, confirmation, counter-screen for hgDAF-12 agonist project, cell-based, luminescence, HEK293, H. glycines campaign; shares compounds with hgDAF12 agonist; 24 h; activation, % at 6.8 µM; 3,300 tested, under 10 active;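 active means mean activation of the triplicate above a set limit carried over from the primary screen, none filed active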
Numbers stand for hits; n = inactive; x = no result shown.

SMILES	DAX1 inh-1	DAX1 inh-2	ssDAF-12 act	hcDAF-12 act	SMARCA2 activ	hgDAF12 agonist	DAX1 inh confirm	SF1 AF2mut Luc	hgDAF12 conf	LXR ag 2	others
Fc1ccccc1-c1nc2ncccc2o1	n	n	n	n	n	n	x	x	x	x
CCOC(=O)[C@@]12CN(C(=O)OC(C)(C)C)CC=C1N(Cc1ccc(OC)cc1)C(=O)[C@H]2CC(=O)NCCCCc1ccccc1	x	n	n	n	n	n	x	x	x	x
CS(=O)(=O)c1ccc(C(=O)NC2CCOC2=O)cc1 (stereo not given)	n	n	n	n	n	n	x	x	x	x
Cc1cccc(-c2nnc(-c3ccc(N)cc3)o2)c1	n	n	n	n	n	n	x	x	x	x
O=C(NCCOc1ccccc1F)c1ccc2c(=O)n3c(nc2c1)CCC3	n	8.5	n	n	n	16	7.8	4.5	12	n
CCCC(=O)Nc1ccc(-c2nc3cc(C)c(C)cc3o2)cc1	n	5.5	1.6	n	n	13.3	14.4	8.7	16.4	n
CCCC[C@H]1C2CC(OC(=O)Nc3ccc(F)cc3)C(C2)[C@H]2CCCCN21 (stereo not given in full)	x	n	n	n	n	n	x	x	x	x
O=[N+]([O-])c1ccccc1OCc1nc(-c2cccs2)no1	n	8.5	n	n	n	14	11	6.2	14	n
COc1ccc(Cc2nc3ccc(C(=O)NCc4cccc(C)n4)cc3o2)cc1OC	n	n	n	n	n	n	x	x	x	x

Compound activity: PubChem, The Scripps Research Institute Molecular Screening Center
